Measurements from PubChem BioAssay (Tox21).
Where “and” joins values, the source holds several entries; their conditions need not be identical. Equal entries are not always repeated. Values without a mark were called inactive. Results filed as inconclusive are left out. A call without a number means that no potency is given here. Calls of active or inactive are those of the source. Calls follow the shape of the dose curve; as a rule, active = well fitted curve in the direction sought with a large enough effect in the repeat runs; inconclusive = weak or mixed curves; inactive = no such curve, though single readings can be large; an effect the other way counts as inactive or inconclusive.

How the values were obtained:
[1] = Human pregnane X receptor (PXR) small molecule agonists, qHTS cell viability counter screen (AID 1346977); also: nearly all actives have a fitted effect of over 50% in size; also: potency is read from the fitted curve at half-maximal effect
Procedure, shortened: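 PXR-Luc HepG2 cells in medium with 5% charcoal-stripped FBS were pre-incubated 5hr, then exposed to compounds for 24hr at 37C. Viability was read in the same wells by CellTiter-Fluor fluorescence, reagent added after 23hr with a 1hr incubation.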

[2] = Caspase-3/7 induction in HepG2 cells by small molecules, qHTS assay (AID 1346978); also: nearly all actives have a fitted effect of over 15% in size; also: potency is read from the fitted curve at half-maximal effect
Procedure, shortened: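 Wild-type HepG2 cells (2,000/well) were settled 5 h at 37 C, 5% CO2, then exposed to compounds in DMSO for 17 h. Caspase-3/7 activity was read by luminescence 30 min after adding Caspase-Glo 3/7 reagent at room temperature.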

[3] = Caspase-3/7 induction in CHO-K1 cells by small molecules, qHTS cell viability counter screen (AID 1346979); also: nearly all actives have a fitted effect of over 35% in size; also: potency is read from the fitted curve at half-maximal effect
Procedure, shortened: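 Wild-type CHO-K1 cells were seeded at 1,500 per well, rested 5hr at 37 C, then exposed to compounds in DMSO. After 16hr, CellTiter-Fluor reagent was added and fluorescence read 1hr later as the viability measure.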

[4] = Caspase-3/7 induction in CHO-K1 cells by small molecules, qHTS assay (AID 1346980); also: nearly all actives have a fitted effect of over 15% in size; also: potency is read from the fitted curve at half-maximal effect
Procedure, shortened: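 Wild-type cells were seeded at 1,500 per well and settled 5 hr at 37 C, 5% CO2, then exposed to DMSO-dissolved compounds for 17 hr. Caspase-Glo 3/7 reagent was added, and luminescence was read after 30min at room temperature.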

[5] = Caspase-3/7 induction in HepG2 cells by small molecules, qHTS cell viability counter screen (AID 1346981); also: nearly all actives have a fitted effect of over 30% in size; also: potency is read from the fitted curve at half-maximal effect; as to activity change, negative = cytotoxicity: series mostly up to about 92 µM
Procedure, shortened: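 Viability determined by CellTiter-Fluor fluorescence in HepG2 wells also used for the luminescent Caspase-Glo 3/7 read. Compounds were present for 16 hr at 37 C, 5% CO2 before reagent addition.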

[6] = target: Nuclear receptor subfamily 1 group I member 2 (Homo sapiens) (UniProt O75469); experiment: Human pregnane X receptor (PXR) small molecule agonists, qHTS assay (AID 1346982); also: nearly all actives have a fitted effect of over 35% in size; also: potency is read from the fitted curve at half-maximal effect
Procedure, shortened: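 Compound-induced hPXR transactivation of a CYP3A4 luciferase reporter was scored in HepG2 PXR-Luc cells over 24 hr at 37 C, 5% CO2, by luminescence.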

[7] = target: Nuclear receptor subfamily 1 group I member 2 (Rattus norvegicus) (UniProt Q9R1A7); experiment: Rat pregnane X receptor (rPXR) activation by small molecules, qHTS assay (AID 1346983); conditions: rPXR luciferase reporter cells, One-Glo luminescence, 24 h; hits give high values; also: nearly all actives have a fitted effect of over 20% in size
Procedure, shortened: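 Cell-based rPXR luciferase reporter assay, 2,000 cells per well, rested 5hr at 37 C before compound addition in DMSO, then 24 hr at 37 C. One-Glo reagent was added and luminescence read after 30 min at room temperature.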

[8] = target: Nuclear receptor subfamily 1 group I member 2 (Homo sapiens) (UniProt O75469); experiment: CYP3A4 induction through human pregnane X receptor (PXR) by small molecules, qHTS assay (AID 1346984); also: nearly all actives have a fitted effect of over 40% in size
Procedure, shortened: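 Readings come from a luciferase reporter: DPX-2 cells, which are HepG2 cotransfected with PXR and a CYP3A4-promoter construct, were exposed to test compounds for 24 h at 37C before One-Glo detection.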

[9] = target: Nuclear receptor subfamily 1 group I member 2 (Homo sapiens) (UniProt O75469); experiment: Human pregnane X receptor (PXR) activation by small molecules, qHTS assay (AID 1346985); also: nearly all actives have a fitted effect of over 40% in size
Procedure, shortened: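 DPX-2 cells (HepG2 co-transfected with a PXR response element and a CYP3A4-promoter luciferase construct) were seeded at 2,000 per well, rested 5 hr at 37C, then exposed to DMSO-dissolved compounds for 24 hr. Activation was read as luciferase luminescence.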

[10] = target: Cytochrome P450 2D6 (Homo sapiens) (UniProt P10635); experiment: Cytochrome P450 Family 2 Subfamily D Member 6 (CYP2D6) small molecule antagonists: luciferase reporter qHTS assay (AID 1671196); also: nearly all actives have a fitted effect of over 50% in size; also: potency is read from the fitted curve at half-maximal effect
Procedure, shortened: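 Each well received CYP2D6 with its proluciferin substrate and chemical, sat 10 min, then got NADPH regeneration solution for 1 h at room temperature. Luminescence in RLU served as the activity measure.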

Chain of Nuclear receptor subfamily 1 group I member 2 (Homo sapiens) (O75469 whole entry, looked up): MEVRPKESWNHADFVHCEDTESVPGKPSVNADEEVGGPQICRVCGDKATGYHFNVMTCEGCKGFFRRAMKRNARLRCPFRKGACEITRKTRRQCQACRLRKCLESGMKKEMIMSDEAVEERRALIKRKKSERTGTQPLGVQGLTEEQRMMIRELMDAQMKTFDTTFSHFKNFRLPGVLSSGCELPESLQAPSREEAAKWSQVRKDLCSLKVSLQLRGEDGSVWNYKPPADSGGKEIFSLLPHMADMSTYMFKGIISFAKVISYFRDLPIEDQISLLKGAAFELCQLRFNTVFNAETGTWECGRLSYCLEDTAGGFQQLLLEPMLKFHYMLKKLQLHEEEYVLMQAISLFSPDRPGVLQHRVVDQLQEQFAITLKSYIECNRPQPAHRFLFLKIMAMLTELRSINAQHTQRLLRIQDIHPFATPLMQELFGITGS
Chain of Cytochrome P450 2D6 (Homo sapiens) (P10635 whole entry, looked up): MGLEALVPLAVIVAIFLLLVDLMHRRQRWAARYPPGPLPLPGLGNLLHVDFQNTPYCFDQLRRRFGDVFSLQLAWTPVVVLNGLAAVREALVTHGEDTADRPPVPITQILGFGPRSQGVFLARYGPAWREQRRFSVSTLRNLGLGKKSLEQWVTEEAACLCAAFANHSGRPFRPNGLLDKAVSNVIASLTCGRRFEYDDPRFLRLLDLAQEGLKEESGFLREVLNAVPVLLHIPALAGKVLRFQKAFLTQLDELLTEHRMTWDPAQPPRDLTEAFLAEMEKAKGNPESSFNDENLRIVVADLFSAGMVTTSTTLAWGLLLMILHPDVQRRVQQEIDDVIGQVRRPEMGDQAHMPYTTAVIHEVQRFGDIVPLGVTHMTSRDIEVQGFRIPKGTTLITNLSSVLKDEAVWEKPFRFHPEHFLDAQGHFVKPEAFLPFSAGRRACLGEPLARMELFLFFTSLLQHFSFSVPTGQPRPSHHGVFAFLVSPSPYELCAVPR
Chain of Nuclear receptor subfamily 1 group I member 2 (Rattus norvegicus) (Q9R1A7 whole entry, looked up): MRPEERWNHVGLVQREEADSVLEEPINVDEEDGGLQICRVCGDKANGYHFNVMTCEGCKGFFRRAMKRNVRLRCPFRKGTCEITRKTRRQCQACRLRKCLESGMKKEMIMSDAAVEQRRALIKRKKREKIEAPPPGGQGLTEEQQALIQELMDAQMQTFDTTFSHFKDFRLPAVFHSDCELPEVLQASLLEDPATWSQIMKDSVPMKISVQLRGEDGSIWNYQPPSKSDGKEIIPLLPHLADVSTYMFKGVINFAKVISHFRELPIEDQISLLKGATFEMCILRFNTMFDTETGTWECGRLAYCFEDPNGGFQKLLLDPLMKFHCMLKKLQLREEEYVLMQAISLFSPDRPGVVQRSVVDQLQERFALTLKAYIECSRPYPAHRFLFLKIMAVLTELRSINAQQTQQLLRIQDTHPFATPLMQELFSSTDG

With Clc1nnc(Cl)c2ccccc12 the Potency [1] was “inactive”, the Potency [2] was “inactive” and the Potency [3] was “inactive”. For the same compound, the Potency [4] was “inactive” and the Potency [5] was “inactive”.

With CN(C)CCN1CCN(c2cccc(Cl)c2)C1=O the Potency [1] was “inactive”, the Potency [2] was “inactive” and the Potency [3] was “inactive”. For the same compound, the Potency [4] was “inactive”, the Potency [5] was “inactive” and the Potency [6] was “inactive”.

For C[C@H]1NCc2cc(-c3ccc4c(=O)c(C(=O)O)cn(C5CC5)c4c3OC(F)F)ccc21, the activity change, negative = cytotoxicity [1] was 2.7% [at 19 µM], the caspase activation [2] was -1.73% [at 19 µM] and the activity change, negative = cytotoxicity [3] was 0.359% [at 19 µM]. For the same compound, the caspase-3/7 activation [4] was 0.0016% [at 19 µM], the activity change, negative = cytotoxicity [5] was -1.4% [at 19 µM] and the activation [6] was -6.61% [at 19 µM].

In the case of COc1cccc2c1C(=O)c1c(O)c3c(c(O)c1C2=O)C[C@@](O)(C(C)=O)C[C@@H]3O[C@H]1C[C@H](N)[C@H](O)[C@H](C)O1, the Potency [1] is reported as 1.09 µM (active) and 2.66 µM (active), the Potency [2] is reported as 1.38 µM (active) and 1.33 µM (active) and the Potency [3] is reported as 21.8 µM (active) and 9.44 µM (active). For the same compound, the Potency [4] was 4.89 µM (active) and 6.68 µM (active) and the Potency [5] was 30.8 µM (active) and 4.22 µM (active).

For CCCCNS(=O)(=O)c1ccc(C)cc1, the Potency [1] was “inactive”, the Potency [2] was “inactive” and the Potency [3] was “inactive”. The Potency [4] was “inactive” and the Potency [5] was “inactive”.

With Cc1cc(C(C)(C)C)c(O)c(C)c1Cn1c(=O)n(Cc2c(C)cc(C(C)(C)C)c(O)c2C)c(=O)n(Cc2c(C)cc(C(C)(C)C)c(O)c2C)c1=O the Potency [1] was “inactive”, the Potency [2] was “inactive” and the Potency [3] was 27.3 µM (active). The Potency [4] was “inactive” and the Potency [5] was “inactive”.

In the case of CCCCCCCC, the Potency [1] is reported as “inactive”, the Potency [2] is reported as “inactive” and the Potency [3] is reported as “inactive”. For the same compound, the Potency [4] was “inactive”, the Potency [5] was “inactive” and the Potency [6] was “inactive”.

In the case of Nc1ccc(C(=O)O)c(O)c1, the Potency [1] is reported as “inactive”, the Potency [2] is reported as “inactive” and the Potency [3] is reported as “inactive”. For the same compound, the Potency [4] was “inactive”, the Potency [5] was “inactive” and the Potency [6] was “inactive”. For the same compound, the max activation [7] was -0.56%, the Potency [8] was “inactive” and the Potency [9] was “inactive”. The Potency [10] was “inactive”.

In the case of O=c1oc2cc(O)ccc2c2oc3cc(O)ccc3c12, the Potency [1] is reported as “inactive”, the Potency [2] is reported as “inactive” and the Potency [3] is reported as “inactive”. The Potency [4] was “inactive”, the Potency [5] was “inactive” and the Potency [6] was 65.7 µM (active).

In the case of O=C1NC(=O)[C@@H]2CC=CC[C@H]12, the Potency [1] is reported as “inactive”, the Potency [2] is reported as “inactive” and the Potency [3] is reported as “inactive”. For the same compound, the Potency [4] was “inactive” and the Potency [5] was “inactive”.

For COC1=C(OC)C(=O)C(CCCCCCCCCCO)=C(C)C1=O, the Potency [1] was “inactive”, the Potency [2] was “inactive” and the Potency [3] was 23.7 µM (active). For the same compound, the Potency [4] was “inactive”, the Potency [5] was “inactive” and the Potency [6] was “inactive”. For the same compound, the Potency [8] was “inactive”, the Potency [9] was “inactive” and the Potency [10] was 34.7 µM (active).

With CCOc1ccc2ccccc2c1C(=O)N[C@@H]1C(=O)N2[C@@H]1SC(C)(C)[C@@H]2C(=O)O the Potency [1] was “inactive”, the Potency [2] was “inactive” and the Potency [3] was “inactive”. The Potency [4] was “inactive”, the Potency [5] was “inactive” and the Potency [6] was “inactive”. The Potency [8] was “inactive”, the Potency [9] was “inactive” and the Potency [10] was “inactive”.

In the case of CCCC(=O)OC(C)(C)Cc1ccccc1, the Potency [1] is reported as “inactive”, the Potency [2] is reported as “inactive” and the Potency [3] is reported as “inactive”. The Potency [4] was “inactive” and the Potency [5] was “inactive”.

With CC(C)(C)CC(C)(C)c1ccc(Nc2ccc(C(C)(C)CC(C)(C)C)cc2)cc1 the activity change, negative = cytotoxicity [1] was 1.07% [at 8.39 µM], the caspase activation [2] was 1.74% [at 8.39 µM] and the activity change, negative = cytotoxicity [3] was 5.88% [at 8.39 µM]. For the same compound, the caspase-3/7 activation [4] was 2.02% [at 8.39 µM] and the activity change, negative = cytotoxicity [5] was 3.23% [at 8.39 µM].

With CN(C)c1ccc(C(=C2C=CC(=[N+](C)C)C=C2)c2ccc(N(C)C)cc2)cc1 the Potency [1] was 3.84 µM (active) and 2.73 µM (active) and 6.68 µM (active), the Potency [2] was 19.2 µM (active) and 27.3 µM (active) and 26.6 µM (active) and the Potency [3] was 1.71 µM (active) and 686 nM (active) and 2.37 µM (active). The Potency [4] was 7.66 µM (active) and 6.11 µM (active) and 8.41 µM (active), the Potency [5] was 17.1 µM (active) and 9.69 µM (active) and 8.41 µM (active) and the Potency [6] was 2.42 µM (active). For the same compound, the Potency [8] was “inactive” and the Potency [9] was “inactive”.

In the case of CCCNCCC, the Potency [1] is reported as “inactive”, the Potency [2] is reported as “inactive” and the Potency [3] is reported as “inactive”. The Potency [4] was “inactive”, the Potency [5] was “inactive” and the Potency [6] was “inactive”.

For CN(C)C(=O)COC(=O)Cc1ccc(OC(=O)c2ccc(N=C(N)N)cc2)cc1, the Potency [1] was “inactive”, the Potency [2] was “inactive” and the Potency [3] was “inactive”. For the same compound, the Potency [4] was “inactive”, the Potency [5] was “inactive” and the Potency [6] was “inactive”. For the same compound, the Potency [8] was “inactive”, the Potency [9] was “inactive” and the Potency [10] was “inactive”.

With CCOC(=O)Cn1cccc1-c1nc(-c2ccc(OC)cc2)c(-c2ccc(OC)cc2)s1 the Potency [1] was “inactive”, the Potency [2] was “inactive” and the Potency [3] was “inactive”. The Potency [4] was “inactive”.

For CC1(C)CCC[C@]2(C)[C@H]3CC(=O)O[C@]3(C)CC[C@@H]12, the Potency [1] was “inactive”, the Potency [2] was “inactive” and the Potency [3] was “inactive”. The Potency [4] was “inactive”, the Potency [5] was “inactive” and the Potency [6] was 30.6 µM (active).

For [Cu+], the Potency [1] was “inactive”, the Potency [2] was “inactive” and the Potency [3] was “inactive”. The Potency [4] was “inactive”, the Potency [5] was “inactive” and the Potency [6] was “inactive”.

In the case of CCCCC/C=C\C/C=C\CCCCCCCC(=O)O, the Potency [1] is reported as “inactive”, the Potency [2] is reported as “inactive” and the Potency [3] is reported as 60.1 µM (active). For the same compound, the Potency [4] was “inactive”, the Potency [5] was “inactive” and the Potency [6] was 60.1 µM (active). For the same compound, the Potency [8] was “inactive”, the Potency [9] was “inactive” and the Potency [10] was 31.2 µM (active).

With Cc1cc(-n2nc3ccc(Cl)cc3n2)c(O)c(C(C)(C)C)c1 the Potency [1] was “inactive”, the Potency [2] was “inactive” and the Potency [3] was “inactive”. For the same compound, the Potency [4] was “inactive”, the Potency [5] was “inactive” and the Potency [6] was “inactive”. For the same compound, the Potency [8] was “inactive”, the Potency [9] was “inactive” and the Potency [10] was “inactive”.

For CC(C)(C)c1ccc(C(O)CCCN2CCC(C(O)(c3ccccc3)c3ccccc3)CC2)cc1 (configuration not stated), the Potency [1] was “inactive”, the Potency [2] was 11.9 µM (active) and the Potency [3] was 11.9 µM (active).

For Oc1c(I)cc(Cl)c2cccnc12, the Potency [1] was “inactive”, the Potency [2] was “inactive” and the Potency [3] was 27.3 µM (active) and 29.8 µM (active). For the same compound, the Potency [4] was “inactive”, the Potency [5] was “inactive” and the Potency [6] was 24.3 µM (active) and 23.7 µM (active).

With O=C(O)c1cc(=O)c2ccccc2o1 the Potency [1] was “inactive”, the Potency [2] was “inactive” and the Potency [3] was “inactive”. For the same compound, the Potency [4] was “inactive”, the Potency [5] was “inactive” and the Potency [6] was “inactive”. For the same compound, the max activation [7] was -0.583%, the Potency [8] was “inactive” and the Potency [9] was “inactive”. For the same compound, the Potency [10] was “inactive”.

In the case of CC(CCc1ccccc1)NCC(O)c1ccc(O)c(C(N)=O)c1 (configuration not stated), the Potency [1] is reported as 43.3 µM (active), the Potency [2] is reported as “inactive” and the Potency [3] is reported as 43.3 µM (active). For the same compound, the Potency [4] was “inactive”, the Potency [5] was 27.3 µM (active) and the Potency [6] was 17.2 µM (active). For the same compound, the Potency [8] was “inactive”, the Potency [9] was “inactive” and the Potency [10] was 0.564 µM (active).
